According to PubChem BioAssay (EPA / NIEHS):
Results filed as inconclusive are left out. Activity calls are given as the source filed them. How the source made its calls, unless noted: active means hit-call score of the fitted dose curve at least 0.9, where 1 is the maximum; inactive means score below 0.9.

What was measured:
[1] = target: Bile acid receptor (Homo sapiens) (UniProt Q96RI1); experiment: ATG_FXR_TRANS: Attagene TRANS-FACTORIAL HepG2 Assay for Farnesoid X Receptor (FXR) (AID 2282979; active means hit-call score of the fitted dose curve at least 0.9, where 1 is the maximum;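 further: hits raise reporter mRNA above DMSO so AC50 marks FXR activation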); conditions: HepG2 Attagene TRANS FXR-GAL4 reporter transcription
Sequence of Bile acid receptor (Homo sapiens) (Q96RI1 whole entry, looked up, the tested form may be a part): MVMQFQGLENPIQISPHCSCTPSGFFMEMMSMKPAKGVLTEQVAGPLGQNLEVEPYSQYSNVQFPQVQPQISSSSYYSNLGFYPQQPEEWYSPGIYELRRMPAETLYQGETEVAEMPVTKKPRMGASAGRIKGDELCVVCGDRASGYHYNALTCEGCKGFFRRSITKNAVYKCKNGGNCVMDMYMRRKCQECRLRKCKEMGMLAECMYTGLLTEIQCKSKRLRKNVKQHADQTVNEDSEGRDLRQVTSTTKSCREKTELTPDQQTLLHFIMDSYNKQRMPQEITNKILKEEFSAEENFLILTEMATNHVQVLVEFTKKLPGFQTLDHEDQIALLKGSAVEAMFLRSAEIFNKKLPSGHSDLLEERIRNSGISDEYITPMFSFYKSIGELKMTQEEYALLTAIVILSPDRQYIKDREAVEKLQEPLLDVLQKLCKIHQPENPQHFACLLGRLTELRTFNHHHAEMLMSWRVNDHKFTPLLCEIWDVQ
Procedure, shortened: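 Reporter transcripts from transfected HepG2 cells were measured 24 h after dosing, using RT-PCR with capillary electrophoresis of 6-FAM-labelled fragments. The read-out reflects activity of exogenous FXR-Gal4 chimera on GAL4-UAS units, with induction relative to DMSO.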

[2] = target: Oxysterols receptor LXR-alpha (Homo sapiens) (UniProt Q13133); experiment: ATG_LXRa_TRANS: Attagene TRANS-FACTORIAL HepG2 Assay for human Liver X Receptor alpha (LXRa) (AID 2282980; active means hit-call score of the fitted dose curve at least 0.9, where 1 is the maximum); conditions: HepG2 Attagene TRANS reporter, LXRa transactivation
Sequence of Oxysterols receptor LXR-alpha (Homo sapiens) (Q13133 whole entry, looked up, the tested form may be a part): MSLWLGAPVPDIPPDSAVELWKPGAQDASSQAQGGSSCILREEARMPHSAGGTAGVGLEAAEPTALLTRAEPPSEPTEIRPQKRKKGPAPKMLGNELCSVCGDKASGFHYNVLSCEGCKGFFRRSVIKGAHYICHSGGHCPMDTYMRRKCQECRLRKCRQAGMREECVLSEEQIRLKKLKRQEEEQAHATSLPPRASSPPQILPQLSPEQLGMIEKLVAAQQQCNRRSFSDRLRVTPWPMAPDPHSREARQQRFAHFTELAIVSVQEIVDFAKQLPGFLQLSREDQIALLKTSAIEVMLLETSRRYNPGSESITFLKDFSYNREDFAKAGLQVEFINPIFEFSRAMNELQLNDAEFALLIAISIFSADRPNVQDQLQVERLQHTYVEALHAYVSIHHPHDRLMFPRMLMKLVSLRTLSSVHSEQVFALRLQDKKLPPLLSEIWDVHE
Procedure, shortened: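 Chemical-induced reporter mRNA measured by RT-PCR with fluorescent labelling and capillary electrophoresis after 24 h dosing of transiently transfected HepG2 cells expressing exogenous NR-Gal4 chimeras; increases scored against DMSO baseline.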

[3] = target: Oxysterols receptor LXR-beta (Homo sapiens) (UniProt P55055); experiment: ATG_LXRb_TRANS: Attagene TRANS-FACTORIAL HepG2 Assay for human Liver X Receptor beta (LXRb) (AID 2282981; active means hit-call score of the fitted dose curve at least 0.9, where 1 is the maximum); conditions: HepG2 Attagene TRANS GAL4-LXRb reporter, mRNA
Sequence of Oxysterols receptor LXR-beta (Homo sapiens) (P55055 whole entry, looked up, the tested form may be a part): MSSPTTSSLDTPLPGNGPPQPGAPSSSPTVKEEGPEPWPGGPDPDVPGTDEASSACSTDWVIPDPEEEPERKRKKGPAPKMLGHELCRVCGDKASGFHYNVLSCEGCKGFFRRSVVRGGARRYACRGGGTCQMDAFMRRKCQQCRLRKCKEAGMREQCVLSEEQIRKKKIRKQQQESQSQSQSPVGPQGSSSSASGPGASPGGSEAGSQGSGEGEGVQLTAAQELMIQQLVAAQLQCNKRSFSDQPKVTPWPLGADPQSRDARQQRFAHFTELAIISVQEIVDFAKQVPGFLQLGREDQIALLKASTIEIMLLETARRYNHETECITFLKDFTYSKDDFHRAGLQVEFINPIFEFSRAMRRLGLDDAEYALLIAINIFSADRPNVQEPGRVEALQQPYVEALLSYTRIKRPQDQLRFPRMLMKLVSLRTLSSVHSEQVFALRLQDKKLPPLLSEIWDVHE
Procedure, shortened: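 After 24 h chemical treatment of transfected HepG2 cells carrying exogenous NR-Gal4 chimeras, reporter mRNA was quantified by fluorescent RT-PCR and capillary electrophoresis; activity taken as increase over DMSO controls.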

[4] = ATG_M_06_TRANS: Attagene TRANS-FACTORIAL HepG2 Assay for M06 Transcription Factor (Internal Marker) (AID 2282983; active means hit-call score of the fitted dose curve at least 0.9, where 1 is the maximum); conditions: HepG2 Attagene TRANS M06 internal marker reporter
Procedure, shortened: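 Background-control reporter readout: after 24 h chemical exposure of transiently transfected HepG2 (GAL4-UAS reporter units), mRNA quantified by RT-PCR with fluorescent labeling and capillary electrophoresis. Gain-of-signal fitting against DMSO baseline.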

[5] = ATG_M_32_TRANS: Attagene TRANS-FACTORIAL HepG2 Assay for M32 Transcription Factor (Internal Marker) (AID 2282984; active means hit-call score of the fitted dose curve at least 0.9, where 1 is the maximum); conditions: HepG2 Attagene TRANS M32 internal marker reporter
Procedure, shortened: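 Internal background reporter in transfected HepG2: after 24 h chemical exposure, RNA reverse-transcribed, reporter cDNA amplified, fluorescently labelled and HpaI-cut, then sized by capillary electrophoresis. Gain of signal fitted against DMSO control.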

[6] = target: Transcriptional activator Myb (Homo sapiens) (UniProt P10242); experiment: ATG_Myb_CIS: Attagene CIS-FACTORIAL HepG2 Assay for human Myeloblastosis (Myb) Proto-Oncogene Transcription Factor (AID 2282986); conditions: HepG2 Attagene CIS-FACTORIAL Myb reporter transcription; actives raise or lower the signal
Sequence of Transcriptional activator Myb (Homo sapiens) (P10242 whole entry, looked up): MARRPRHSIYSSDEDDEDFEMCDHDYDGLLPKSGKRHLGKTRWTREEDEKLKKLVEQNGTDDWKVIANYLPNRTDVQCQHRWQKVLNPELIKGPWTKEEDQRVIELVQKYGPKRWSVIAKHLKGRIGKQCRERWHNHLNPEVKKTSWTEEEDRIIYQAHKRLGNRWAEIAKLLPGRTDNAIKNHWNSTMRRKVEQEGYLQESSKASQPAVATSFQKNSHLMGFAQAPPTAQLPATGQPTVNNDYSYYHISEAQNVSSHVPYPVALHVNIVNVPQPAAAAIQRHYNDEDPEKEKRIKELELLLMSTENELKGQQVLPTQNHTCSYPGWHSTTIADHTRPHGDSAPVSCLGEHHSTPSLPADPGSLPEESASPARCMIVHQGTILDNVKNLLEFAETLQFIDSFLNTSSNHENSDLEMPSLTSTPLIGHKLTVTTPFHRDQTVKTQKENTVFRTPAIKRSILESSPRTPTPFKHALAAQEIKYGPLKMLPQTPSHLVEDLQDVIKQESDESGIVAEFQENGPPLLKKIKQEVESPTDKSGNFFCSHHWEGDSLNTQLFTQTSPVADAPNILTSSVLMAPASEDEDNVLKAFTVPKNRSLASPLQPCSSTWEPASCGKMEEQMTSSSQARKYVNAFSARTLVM
Procedure, shortened: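 Reporter transcript levels, quantified by fluorescent RT-PCR and capillary electrophoresis, serve as the read-out. Transfected HepG2 cells carrying cis-promoter reporter units are dosed for 24 hours, and curves are fitted bidirectionally against DMSO controls.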

[7] = target: Nuclear respiratory factor 1 (Homo sapiens) (UniProt Q16656); experiment: ATG_NRF1_CIS: Attagene CIS-FACTORIAL HepG2 Assay for human Nuclear Respiratory Factor 1 (NRF1) Orphan Gene (AID 2282987); conditions: HepG2 NRF1 cis-element reporter, Attagene multiplex; actives raise or lower the signal
Sequence of Nuclear respiratory factor 1 (Homo sapiens) (Q16656 whole entry, looked up): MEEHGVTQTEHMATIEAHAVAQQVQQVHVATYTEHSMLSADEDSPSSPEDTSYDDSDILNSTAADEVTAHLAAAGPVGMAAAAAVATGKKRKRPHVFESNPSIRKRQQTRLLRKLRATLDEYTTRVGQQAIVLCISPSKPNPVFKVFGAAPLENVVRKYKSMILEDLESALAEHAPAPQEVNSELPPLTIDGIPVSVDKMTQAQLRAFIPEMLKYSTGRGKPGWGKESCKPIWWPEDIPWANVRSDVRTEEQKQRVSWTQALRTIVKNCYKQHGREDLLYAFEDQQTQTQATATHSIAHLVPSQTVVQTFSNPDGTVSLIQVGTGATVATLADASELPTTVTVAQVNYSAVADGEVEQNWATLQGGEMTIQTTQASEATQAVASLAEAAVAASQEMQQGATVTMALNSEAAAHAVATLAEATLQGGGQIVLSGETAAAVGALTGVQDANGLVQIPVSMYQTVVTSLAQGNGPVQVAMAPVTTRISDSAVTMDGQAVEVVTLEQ
Procedure, shortened: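 Multiplexed cis-reporter assay, HepG2 cells, 24 h treatment. Total RNA → oligo(dT) RT → PCR with reporter-specific primers → 6-FAM primer extension → HpaI cut → CE. Bidirectional fit vs DMSO.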

[8] = ATG_NFI_CIS: Attagene CIS-FACTORIAL HepG2 Assay for human Nuclear Factor I (NFI) (AID 2282989); conditions: HepG2 cis-regulatory reporter, NFI response element transcription; actives raise or lower the signal
Procedure, shortened: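 Transient MRTU transfection of HepG2 → 24 h chemical dosing → total RNA, oligo(dT) RT → PCR, 6-FAM primer extension, HpaI cut → capillary electrophoresis. Endpoint fitted bidirectionally relative to DMSO.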

[9] = target: Myc proto-oncogene protein (Homo sapiens) (UniProt P01106); experiment: ATG_Myc_CIS: Attagene CIS-FACTORIAL HepG2 Assay for human Myelocytomatosis (Myc) Proto-Oncogene Transcription Factor (AID 2282990); conditions: HepG2, Attagene cis-reporter transcription factor activity; actives raise or lower the signal
Sequence of Myc proto-oncogene protein (Homo sapiens) (P01106 whole entry, looked up): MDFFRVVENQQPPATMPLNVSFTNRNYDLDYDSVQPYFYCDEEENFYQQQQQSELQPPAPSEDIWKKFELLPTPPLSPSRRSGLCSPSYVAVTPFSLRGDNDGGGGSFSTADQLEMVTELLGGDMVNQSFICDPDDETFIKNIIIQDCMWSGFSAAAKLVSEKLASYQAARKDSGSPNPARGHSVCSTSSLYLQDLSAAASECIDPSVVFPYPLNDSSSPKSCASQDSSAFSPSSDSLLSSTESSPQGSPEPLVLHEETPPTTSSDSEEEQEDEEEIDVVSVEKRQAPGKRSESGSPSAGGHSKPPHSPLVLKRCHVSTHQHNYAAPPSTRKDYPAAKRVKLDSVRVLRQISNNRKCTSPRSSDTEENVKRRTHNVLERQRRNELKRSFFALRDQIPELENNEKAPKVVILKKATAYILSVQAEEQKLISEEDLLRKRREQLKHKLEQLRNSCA
Procedure, shortened: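 Cells of the HepG2 human liver line bear multiple cis-driven reporter transcription units. Reporter mRNA after 24 h exposure is reverse-transcribed, amplified, labelled and resolved by capillary electrophoresis, with gain- or loss-of-signal fitting relative to DMSO.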

[10] = ATG_NF_kB_CIS: Attagene CIS-FACTORIAL HepG2 Assay for human Nuclear Factor Kappa B (NF-kB) (AID 2282991); conditions: HepG2 Attagene cis-factorial NF-kB reporter mRNA; actives raise or lower the signal
Procedure, shortened: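 Transient MRTU transfection of human HepG2 liver cells → 24 h chemical exposure → total RNA, oligo(dT) RT → PCR, 6-FAM primer extension, HpaI digest 2 h 37 C → CE fragment analysis. Bidirectional fitting, DMSO negative control.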

[11] = ATG_NRF2_ARE_CIS: Attagene CIS-FACTORIAL HepG2 Assay for human Nuclear Factor Erythroid 2 Related Factor 2 (NFR2) response to Antioxidant Response Elements (ARE) (AID 2282992); conditions: HepG2 Attagene ARE/NRF2 reporter, transcription factor activity; actives raise or lower the signal
Procedure, shortened: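 Endogenous transcription factor activity read out as reporter transcript levels (RT-PCR plus capillary electrophoresis, fluorescence) in transiently transfected HepG2 cells. Measured at 24 h after dosing; gain or loss of signal fitted versus DMSO.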

[12] = ATG_Oct_MLP_CIS: Attagene CIS-FACTORIAL HepG2 Assay for human Octamer-Binding Transcription Factor (Oct) (AID 2282993); conditions: HepG2 Attagene cis-factorial Oct reporter, mRNA; actives raise or lower the signal
Procedure, shortened: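 Transient MRTU transfection of HepG2 → 24 h compound treatment → RNA isolation, reverse transcription, PCR → 6-FAM primer extension, HpaI digest → capillary electrophoresis. Activity fitted both directions against DMSO.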

[13] = target: Cellular tumor antigen p53 (Homo sapiens) (UniProt P04637); experiment: ATG_p53_CIS: Attagene CIS-FACTORIAL HepG2 Assay for human p53 Transcription Factor (AID 2282994); conditions: HepG2 p53 cis-element reporter, Attagene mRNA; actives raise or lower the signal
Sequence of Cellular tumor antigen p53 (Homo sapiens) (P04637 whole entry, looked up): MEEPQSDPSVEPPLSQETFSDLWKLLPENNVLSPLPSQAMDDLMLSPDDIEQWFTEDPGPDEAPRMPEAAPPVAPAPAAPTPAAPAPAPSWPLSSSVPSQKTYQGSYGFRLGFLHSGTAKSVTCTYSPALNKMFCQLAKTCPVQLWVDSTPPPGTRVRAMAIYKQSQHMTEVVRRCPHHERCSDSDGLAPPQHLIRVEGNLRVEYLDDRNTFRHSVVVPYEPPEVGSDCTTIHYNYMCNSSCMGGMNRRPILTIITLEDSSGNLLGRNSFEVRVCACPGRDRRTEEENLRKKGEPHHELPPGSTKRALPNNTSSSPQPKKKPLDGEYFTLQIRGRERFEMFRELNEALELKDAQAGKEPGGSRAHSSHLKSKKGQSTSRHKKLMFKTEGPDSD
Procedure, shortened: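 Endogenous p53 activity read in transiently transfected HepG2 from a cis-element-driven reporter transcript after 24 h exposure. RNA reverse-transcribed, PCR-amplified, fluorescently labelled and sized by capillary electrophoresis; gain or loss fitted against DMSO baseline.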

[14] = BSK_3C_TissueFactor: BioMAP Diversity Plus: 3C Assay for Tissue Factor Biomarker Activity (AID 2282997); conditions: BioMAP 3C HUVEC, tissue factor biomarker readout; actives raise or lower the signal
Procedure, shortened: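 Tissue factor on primary human umbilical vein endothelium was read by ELISA 24 h after dosing, gain or loss relative to DMSO. Cytotoxicity ran alongside via SRB (0.1%, TCA-fixed, 560 nm).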

[15] = BSK_3C_uPAR: BioMAP Diversity Plus: 3C Assay for Urokinase-type plasminogen activator receptor (uPAR) Biomarker Activity (AID 2282998); conditions: BioMAP 3C HUVEC, uPAR biomarker ELISA; actives raise or lower the signal
Procedure, shortened: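 ELISA readout of uPAR on human vascular endothelium (umbilical vein primary cells), taken 24 h after chemical dosing. Increases and decreases are both fitted relative to DMSO vehicle.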

[16] = BSK_3C_VCAM1: BioMAP Diversity Plus: 3C Assay for Vascular cell adhesion molecule 1 (VCAM1) Biomarker Activity (AID 2282999); conditions: BioMAP 3C HUVEC, VCAM1 ELISA, cytokine-stimulated; actives raise or lower the signal
Procedure, shortened: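 Activity fitted in both directions relative to DMSO, with ELISA measurement of the surface marker on primary HUVEC (3C) at 24 h post-treatment; parallel SRB staining (0.1% SRB, TCA-fixed, 560 nm) flagged overt cytotoxicity.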

[17] = BSK_4H_Eotaxin3: BioMAP Diversity Plus: 4H Assay for Eotaxin 3 Biomarker Activity (AID 2283000); conditions: primary human endothelial cells (HUVEC); actives raise or lower the signal
Procedure, shortened: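 Human umbilical vein endothelial cells (BSK_4H system) dosed with test chemical; Eotaxin-3 (CCL26) measured by ELISA 24 h after dosing. Bidirectional curve fitting relative to DMSO negative control as baseline.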

[18] = target: Hepatocyte nuclear factor 4-alpha (Homo sapiens) (UniProt P41235); experiment: ATG_HNF4a_TRANS: Attagene TRANS-FACTORIAL HepG2 Assay for human Hepatocyte Nuclear Factor 4 alpha (HNF4a) (AID 2282982; active means hit-call score of the fitted dose curve at least 0.9, where 1 is the maximum); conditions: HepG2 HNF4a transactivation reporter, mRNA readout
Sequence of Hepatocyte nuclear factor 4-alpha (Homo sapiens) (P41235 whole entry, looked up, the tested form may be a part): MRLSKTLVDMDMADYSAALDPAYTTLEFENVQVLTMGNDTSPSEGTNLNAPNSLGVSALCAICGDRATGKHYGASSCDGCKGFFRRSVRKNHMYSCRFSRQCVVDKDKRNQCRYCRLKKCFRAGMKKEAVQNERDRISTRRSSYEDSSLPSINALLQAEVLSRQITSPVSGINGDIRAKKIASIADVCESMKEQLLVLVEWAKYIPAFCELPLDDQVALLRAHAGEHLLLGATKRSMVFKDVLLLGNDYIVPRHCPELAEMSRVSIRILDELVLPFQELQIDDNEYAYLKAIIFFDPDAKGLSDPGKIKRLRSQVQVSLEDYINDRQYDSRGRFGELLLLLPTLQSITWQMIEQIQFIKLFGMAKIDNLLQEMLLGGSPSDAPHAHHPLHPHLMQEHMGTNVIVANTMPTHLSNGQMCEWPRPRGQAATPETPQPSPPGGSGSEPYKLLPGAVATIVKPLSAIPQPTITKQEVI
Procedure, shortened: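 Activity of an exogenous HNF4a–Gal4 fusion scored as induced GAL4-UAS reporter transcripts after 24 h chemical exposure of transfected human HepG2 cells. Read-out via RT-PCR with 6-FAM labelling and capillary electrophoresis; rise over DMSO baseline.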

[19] = target: Glucocorticoid receptor (Homo sapiens) (UniProt P04150); experiment: ATG_GR_TRANS: Attagene TRANS-FACTORIAL HepG2 Assay for human Glucocorticoid Receptor (GR) (AID 2282978; active means hit-call score of the fitted dose curve at least 0.9, where 1 is the maximum;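 further: activators score as hits since higher reporter transcript over DMSO is fitted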); conditions: HepG2 Attagene TRANS GR reporter, mRNA transcription
Procedure, shortened: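 Fluorescent capillary-electrophoresis quantitation of reporter mRNA is the readout, taken 24 h after dosing human HepG2 cells carrying transiently transfected GAL4-UAS reporter units activated by chimeric NR-GAL4 fusions; activity scored as induction over DMSO.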

[20] = target: Nuclear receptor subfamily 4 group A member 2 (Homo sapiens) (UniProt P43354); experiment: ATG_NURR1_TRANS: Attagene TRANS-FACTORIAL HepG2 Assay for human Nuclear Receptor Related Protein 1 (NURR1) (AID 2282985; active means hit-call score of the fitted dose curve at least 0.9, where 1 is the maximum); conditions: HepG2 Attagene TRANS reporter, mRNA readout
Sequence of Nuclear receptor subfamily 4 group A member 2 (Homo sapiens) (P43354 whole entry, looked up, the tested form may be a part): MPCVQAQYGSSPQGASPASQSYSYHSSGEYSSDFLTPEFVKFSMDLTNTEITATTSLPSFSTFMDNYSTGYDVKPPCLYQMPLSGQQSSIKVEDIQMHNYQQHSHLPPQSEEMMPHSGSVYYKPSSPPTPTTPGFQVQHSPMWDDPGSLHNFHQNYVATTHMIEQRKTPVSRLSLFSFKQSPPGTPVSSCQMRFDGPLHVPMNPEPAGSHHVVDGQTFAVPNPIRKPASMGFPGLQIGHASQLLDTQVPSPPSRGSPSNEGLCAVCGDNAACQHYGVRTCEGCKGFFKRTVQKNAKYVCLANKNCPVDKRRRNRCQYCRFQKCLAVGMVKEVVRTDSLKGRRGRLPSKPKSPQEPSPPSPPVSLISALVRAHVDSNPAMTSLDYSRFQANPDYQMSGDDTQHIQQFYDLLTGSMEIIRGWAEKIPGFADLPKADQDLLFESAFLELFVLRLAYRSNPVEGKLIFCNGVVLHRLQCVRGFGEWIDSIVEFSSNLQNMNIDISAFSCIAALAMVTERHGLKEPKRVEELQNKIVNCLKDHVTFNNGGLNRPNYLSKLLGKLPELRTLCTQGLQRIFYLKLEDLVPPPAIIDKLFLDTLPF
Procedure, shortened: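 Reporter transcript induction, measured by RT-PCR with fluorescent labelling, HpaI digestion and capillary electrophoresis, after 24 hr dosing of human HepG2 cells transiently expressing an exogenous NR-Gal4 fusion with GAL4-UAS-driven reporters; DMSO as baseline.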

Measured: AC50

O=C=NCCCCCCN=C=O
inactive: [1] | [2] | [3] | [4] | [5] | [6] | [7] | [8] | [9] | [10] | [11] | [12] | [13] | [14] | [15] | [16] | [17]

CCCC(=O)OCCC(C)C
inactive: [1] | [2] | [3] | [4] | [7] | [8] | [9] | [10] | [11] | [12] | [13] | [15] | [16] | [17]
active: [6] 1.84 µM

CCCCCCCCCCCCO
inactive: [2] | [3] | [18] | [4] | [5] | [6] | [7] | [8] | [9] | [11] | [12] | [13]
active: [15] 32.7 µM | [16] 38.7 µM | [17] 31.1 µM

CC(C)(O)c1ccc(CNC(=O)c2cccnc2Oc2ccc3nonc3c2)cc1
inactive: [3] | [4] | [5] | [20] | [6] | [7] | [8] | [9] | [10] | [11] | [12] | [13] | [14] | [15] | [16] | [17]
active: [19] 48.6 µM

CCCOC(=O)c1cc(O)c(O)c(O)c1
active: [11] 5.91 µM
inactive: [1] | [3] | [18] | [4] | [6] | [7] | [8] | [9] | [12] | [13] | [15] | [16] | [17]

C[C@]12CC[C@@H]3c4ccc(O)cc4CC[C@H]3[C@@H]1CCC2=O
inactive: [1] | [2] | [3] | [18] | [4] | [5] | [6] | [7] | [8] | [9] | [10] | [11] | [12] | [15] | [16] | [17]

CN1C(=O)CC[C@H]1c1cccnc1
inactive: [2] | [3] | [18] | [4] | [5] | [6] | [7] | [8] | [9] | [10] | [11] | [12] | [13] | [15] | [16] | [17]
